Hit rate of the full screen: of about 310,000 compounds, about 3,900 (1.3%) were called active.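 Rule for the calls: active = compounds whose thallium flux B-score, printed positive for inhibition, exceeds three library SD while starting fluorescence stays within three; inactive = the rest.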 This excerpt belongs to a sample that is enriched for actives.

The target of this experiment is Potassium voltage-gated channel subfamily KQT member 1 (Homo sapiens) (UniProt P51787). Nature of the experiment: KCNQ1 potassium current blockers – cell-based, thallium flux, high-throughput, primary screen (AID 2642).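 Note: channel opened by potassium depolarization with thallium stimulus after 20 min compound exposure.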 To be noted: CHO-K1 KCNQ1, FluxOR thallium flux fluorescence, at 10 µM; stronger effect = higher value.
Potassium voltage-gated channel subfamily KQT member 1 (Homo sapiens), sequence (P51787 whole entry, looked up): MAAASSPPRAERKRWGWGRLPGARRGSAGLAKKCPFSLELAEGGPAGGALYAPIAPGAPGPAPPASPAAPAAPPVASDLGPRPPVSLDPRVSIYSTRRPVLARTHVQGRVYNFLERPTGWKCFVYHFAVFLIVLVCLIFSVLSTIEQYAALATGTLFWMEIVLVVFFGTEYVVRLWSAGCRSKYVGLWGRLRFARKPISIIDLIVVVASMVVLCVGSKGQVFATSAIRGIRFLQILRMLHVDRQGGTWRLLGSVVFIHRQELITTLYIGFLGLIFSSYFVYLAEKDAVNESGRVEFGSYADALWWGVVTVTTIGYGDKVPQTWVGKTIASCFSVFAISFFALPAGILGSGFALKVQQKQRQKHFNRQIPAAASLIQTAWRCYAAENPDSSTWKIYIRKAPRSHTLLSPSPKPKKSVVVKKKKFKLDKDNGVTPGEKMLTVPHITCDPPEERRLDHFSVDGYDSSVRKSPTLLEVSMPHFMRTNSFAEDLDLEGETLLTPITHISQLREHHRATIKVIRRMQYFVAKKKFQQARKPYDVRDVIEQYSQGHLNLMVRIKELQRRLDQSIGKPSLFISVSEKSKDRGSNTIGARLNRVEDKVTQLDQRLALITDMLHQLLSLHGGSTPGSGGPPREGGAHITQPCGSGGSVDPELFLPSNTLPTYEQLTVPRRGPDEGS
Turning to `CCOC(=O)C1CCN(c2ncnc3c2oc2ccc(Br)cc23)CC1`, the B-score was 9 (active).

With `COc1ccc(S(=O)(=O)NCC(=O)NCc2cc(=O)n(C)c(=O)n2C)cc1F`, the B-score entry is “inactive”.

Consider `Cc1ccc(C)c(-n2cc(CN3CCN(C(=O)c4ncn[nH]4)CC3)c(-c3ccccc3)n2)c1`, for which the B-score result was “inactive”.

On to `COc1ccc(OC)c(CCNC(=O)CCn2ccc3cc(S(=O)(=O)N4CCCC4)ccc32)c1`, for which the B-score entry is “inactive”.

For `COc1ccc2c3c(c(=O)oc2c1OCC(=O)C(C)(C)C)CCCC3`, the B-score result is “inactive”.

As for `CCC(=O)Nc1nc(C)c(C(=O)Nc2cccc(Cl)c2)s1`, the B-score entry was “inactive”.

Regarding `CC1CN(C(=S)Nc2ccc(Br)cc2Cl)CC(C)O1` (stereo not given), the B-score result is “inactive”.

Take `Cc1cc(C)c(NC(=O)c2oc3ccccc3c2COc2ccccc2)c(C)c1`: the B-score was 10 (active).

In the case of `O=C(O)c1cnn2c(C(F)(F)F)cc(-c3ccccc3)nc12`, the B-score result was “inactive”.

On to `Cc1cccc(CN2CCC(n3nccc3NC(=O)c3ccccc3C)CC2)n1`, for which the B-score result was “inactive”.

Turning to `CCCc1cc(=S)n2c([nH]c3ccccc32)c1C#N`, the B-score was 8 (active).

Consider `O=C(NNC(=O)c1cc(-c2ccccc2Cl)nc2ccccc12)c1csc(N2CCOCC2)n1`, for which the B-score entry was “inactive”.

`COCCn1cnc2c1c(=O)n(Cc1ccc(Br)cc1)c(=O)n2Cc1ccccc1`: the B-score entry is “inactive”.

`Cc1ccc(OCC(=O)Nc2ccccc2C(=O)NC2CC2)cc1C`: the B-score result is “inactive”.

Regarding `CC(=O)N1CCCc2cc(S(=O)(=O)N3CCCC(C(=O)N4CCN(c5cccc(Cl)c5)CC4)C3)ccc21` (stereo not given), the B-score is 8 (active).

`O=C(Nc1cccc([N+](=O)[O-])c1)N1CCc2ccccc2C1`: the B-score was 7 (active).

For the molecule `C=CCSc1nsc(NC(=O)Nc2cccc(C(C)=O)c2)n1`, the B-score is 12 (active).

Take `O=C(NNC(=O)c1csc(-c2cccnc2)n1)Nc1ccc(Cl)cc1`: the B-score result is “inactive”.

As to `Cc1ccc(Cl)cc1NC(=O)COC(=O)CC(C)(C)C`, the B-score result was “inactive”.

With `CC1Cc2ccccc2N1S(=O)(=O)c1c(N)n(C)c(=O)n(C)c1=O` (stereo not given), the B-score entry is “inactive”.

Consider `CSc1ccccc1NC(=O)c1cnc2sc(C)cn2c1=O`, for which the B-score result was “inactive”.

Take `CN1CCN(CC(=O)Nc2cccc([N+](=O)[O-])c2)CC1`: the B-score entry is “inactive”.

For the molecule `COc1ccc(Nc2ncnc3ccc(Br)cc23)c(OC)c1`, the B-score entry was “inactive”.

For the molecule `COc1ccc(C2C=C(c3ccc(Br)cc3)Nc3nc(NS(C)(=O)=O)nn32)cc1` (stereo not given), the B-score entry was “inactive”.

On to `CCOC(=O)C1CCN(C(=O)C2(NC(=O)Nc3cccc(F)c3)CCCCC2)CC1`, for which the B-score entry was “inactive”.

With `NS(=O)(=O)c1ccc(NC(=S)Nc2ccc(Br)c(Cl)c2)cc1`, the B-score is 8 (active).

As to `O=C(CCc1ccccc1)Nc1ncc([N+](=O)[O-])s1`, the B-score result is “inactive”.

In the case of `CN(C)CCN(C(=O)C1CCCCC1)c1nc2cc3c(cc2s1)OCO3`, the B-score result was “inactive”.

With `O=C(c1cc(COc2ccc(F)c(F)c2)on1)N1CCOCC1`, the B-score result is “inactive”.

With `Cc1cn(C)c(=O)n(C)c1=O`, the B-score result is “inactive”.

As for `CCOC(=O)c1c(NC(=O)CCCN2CCOCC2)sc2c1CC(C)(C)OC2`, the B-score result is “inactive”.

As to `CC(C(=O)Nc1ccc(O)c(C(=O)O)c1)N1C(=O)/C(=C/c2cccs2)SC1=S` (stereo not given), the B-score result was “inactive”.

Regarding `COc1ccc(S(=O)(=O)N2CCN(C(=S)NCC3CCCO3)CC2)cc1OC` (stereo not given), the B-score entry was “inactive”.

As for `O=C(N/N=C/c1cc([N+](=O)[O-])ccc1O)/C(=C\c1cccs1)NC(=O)c1ccccc1`, the B-score entry is “inactive”.

`O=C(Nc1ccccc1)N1CCN(C(=O)Nc2ccccc2)CC1`: the B-score entry is “inactive”.

On to `S=C(NCC1CCCO1)N1CCN(c2ccc(Cl)c(Cl)c2)CC1` (stereo not given), for which the B-score was 7 (active).

With `CCC(C)Sc1nnc(-c2c[nH]c3ccccc23)n1CCOC` (stereo not given), the B-score entry was “inactive”.

`CC(=O)c1ccc(-c2ccc(Cn3c(C)nc4cc(N)c(C)nc43)cc2)cc1`: the B-score result is “inactive”.

Regarding `CC(Oc1ccc(F)cc1)C(=O)Nc1cc(S(=O)(=O)N2CCOCC2)ccc1N1CCN(C)CC1` (stereo not given), the B-score entry was “inactive”.

`Oc1ccc2ccc3cccc[n+]3c2c1`: the B-score is 30 (active).

Consider `O=C(c1ccc2c(c1)N(Cc1ccc(F)cc1)C(=O)c1ccccc1S2(=O)=O)N1CCN(c2ccccn2)CC1`, for which the B-score result was “inactive”.

With `CCc1ccc(NC(=O)COC(=O)c2cccs2)cc1`, the B-score result was “inactive”.

As to `O=S(=O)(c1ccc(Cl)cc1)c1nc(-c2ccco2)oc1N1CCCCC1`, the B-score entry was “inactive”.

For `CC(=O)c1ccccc1OCc1ccc(C(=O)c2ccccc2)cc1`, the B-score was 9 (active).

As for `O=C(COC(=O)c1cc2c(s1)CCCC2)NCc1ccccc1Cl`, the B-score result was “inactive”.

In the case of `C/C(N)=C(/C#N)C(=O)COC(=O)c1cc(-c2ccc(C)cc2)nc2ccccc12`, the B-score entry is “inactive”.

As for `CCOC(=O)c1sc(=S)n2c1[nH]c(=O)c1ccc(C(=O)OC)cc12`, the B-score result is “inactive”.

On to `COCCn1c(N)c(NCc2ccccc2)c(=O)[nH]c1=O`, for which the B-score entry was “inactive”.

Consider `O=C1c2ccccc2C(=O)N1c1cccc2ccccc12`, for which the B-score entry is “inactive”.

With `COC(=O)c1ccc(CN2CCCC(C(=O)Nc3cccc(-n4cnnn4)c3)C2)cc1` (stereo not given), the B-score result was “inactive”.

With `O=C(COC(=O)/C(=C/c1cccs1)c1cccs1)NCc1ccccc1Cl`, the B-score is 7 (active).

As to `CCn1ccnc1CN(C)C(=O)c1cc(COc2ccc(-n3cncn3)cc2)on1`, the B-score entry is “inactive”.

`Cc1ccc(OCCCCN2CCCCC2)c(Br)c1`: the B-score entry is “inactive”.

As to `Cc1ccccc1OCC(=O)Nc1ccc(S(=O)(=O)N2CCOCC2)cc1`, the B-score result was “inactive”.

As to `CCCCCCCCCCOC(=O)Cn1c(COc2ccc(C)cc2)[n+](C)c2ccccc21`, the B-score result is “inactive”.

`Clc1ccc(CSc2nnc3c(n2)[nH]c2ccccc23)cc1`: the B-score entry was “inactive”.

With `CCCOc1ccc(C(=O)CCC(=O)OC(C)C(=O)Nc2ccc(NC(C)=O)cc2)cc1` (stereo not given), the B-score result was “inactive”.

`CCN=C1S/C(=C\c2cc(Br)ccc2OCC(=O)OCC)C(=O)N1CC`: the B-score entry was “inactive”.

In the case of `C=CCOc1cccc(C2C(C(=O)c3ccc(C)o3)=C(O)C(=O)N2CCCn2ccnc2)c1` (stereo not given), the B-score entry is “inactive”.

As for `CSc1nccc(NC(=O)c2ccc(C(C)(C)C)cc2)n1`, the B-score is 7 (active).

As to `CCOc1ccc(CN(Cc2ccco2)C(c2cccs2)c2nnnn2C(C)(C)C)cc1` (stereo not given), the B-score was 7 (active).

For the molecule `OCCC1CN(Cc2cccc(O)c2)CCN1CCc1ccccc1` (stereo not given), the B-score result is “inactive”.

As for `COCc1c(C(=O)OCc2c(C)noc2C)oc2ccccc12`, the B-score entry was “inactive”.

In the case of `Cc1cc(C=O)c(C)n1-c1ccc(NC2CCCCC2)c([N+](=O)[O-])c1`, the B-score is 14 (active).

Consider `CC(NC(=O)COC(=O)c1ccc2c(c1)OCO2)c1ccccc1` (stereo not given), for which the B-score result is “inactive”.
